Screening results: PubChem BioAssay, The Scripps Research Institute Molecular Screening Center
PLC-beta3 inh: inhibitors of human phospholipase C beta3 | AID 720704 | Purified PLC-beta3, fluorogenic substrate, fluorescence | inhibition, % at 12.2 µM | Q01970 | hit rate 0.18% among 370,000; in the data active = inhibition above about 11%
proKLK7 act: proKLK7 (human) activation, primary screen; hit rate 0.9% among 370,000; purified proKLK7, EDANS-DABCYL substrate fluorescence; 100% is mature enzyme control, 0% vehicle; AID 652039; activation, % at 7 µM; P49862;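 active = activation above the mean of all tested compounds plus 3 SD, computed per campaign excluding outliers beyond control limits, cut at about 13% in these data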
Target sequence (P49862 whole entry, looked up): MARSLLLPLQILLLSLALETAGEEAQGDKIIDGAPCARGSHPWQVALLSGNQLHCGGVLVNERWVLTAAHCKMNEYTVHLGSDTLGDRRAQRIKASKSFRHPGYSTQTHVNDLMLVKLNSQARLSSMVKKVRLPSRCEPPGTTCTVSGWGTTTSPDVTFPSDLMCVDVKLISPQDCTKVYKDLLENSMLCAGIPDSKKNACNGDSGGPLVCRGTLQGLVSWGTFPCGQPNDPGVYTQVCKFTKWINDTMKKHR
sPLA2-III inh: Blocks human group III sPLA2 activity. inhibition, % at 12.2 µM. hit rate 0.56% among 370,000. QFRET BODIPY PC-A2 liposome hydrolysis, fluorescence;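 active = inhibition above mean plus 3 SD of compounds lying within the high and low control bounds, cut at about 19% in these data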
ADAM17 inh: inhibits human ADAM17 | P78536 | recombinant ADAM17, EDANS/DABCYL FRET peptide cleavage | inhibition, % at 6.95 µM | hit rate 0.83% among 370,000;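 active = inhibition above the mean of compounds lying between control limits plus 3 SD, set per campaign, cut at about 8.5% in these data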
ADAM10 inh: ADAM10 inhibition, QFRET primary screen; hit rate 0.62% among 370,000; AID 720582; O14672; inhibition, % at 7 µM; recombinant ADAM10, EDANS/DABCYL FRET peptide cleavage, 3 h;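 active = inhibition above a per-campaign cutoff equal to the mean of compounds falling between control-based bounds plus 3 SD, cut at about 20% in these data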
PLC-gamma1 inh: inhibitors of human phospholipase C gamma1; P19174; purified PLC-gamma1, fluorogenic substrate, fluorescence; inhibition, % at 12.2 µM; hit rate 0.84% among 370,000; in the data active = inhibition above about 9.5%
ADAM10 ctr: inhibits human ADAM10 in ADAM17 exosite counter-screen | AID 743256 | recombinant ADAM10, EDANS/DABCYL FRET peptide cleavage, 3 h | inhibition, % at 6.95 µM | shares compounds with ADAM17 inh | hit rate 47% among 2,900;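 active = mean inhibition over the triplicate runs exceeds the activity threshold set in the earlier primary screen, cut at about 20% in these data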
ADAM17 confirm: confirmation of inhibitors of human ADAM17 | inhibition, % at 6.95 µM | hit rate 65% among 2,900 | recombinant ADAM17, EDANS/DABCYL QFRET peptide cleavage | shares compounds with ADAM17 inh;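 active = mean inhibition across replicates above the hit cutoff set in the primary screen, cut at about 8.5% in these data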
sPLA2 confirm: human GIII-sPLA2 inhibition, confirmation; shares compounds with sPLA2-III inh; recombinant hGIII-sPLA2, BODIPY PC-A2 QFRET fluorescence; inhibition, % at 12.2 µM; hit rate 34% among 2,000; AID 743280;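 active = mean inhibition across triplicates above the hit cutoff set in the earlier primary screen, cut at about 19% in these data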
535nm interf: optically interferes with 535nm fluorescence in sPLA2 counter-screen | shares compounds with sPLA2-III inh | BODIPY FL product fluorescence interference, QFRET | inhibition, % at 12.2 µM | hit rate 8.5% among 2,000 | AID 743282;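 active = average inhibition above the solvent-only control mean plus 3 SD, cut at about 6% in these data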
BODIPY interf DR: interferes with 535nm fluorescence in dose response counter-screen; shares compounds with sPLA2-III inh; BODIPY FL product fluorescence interference, cell-free; IC50, µM; 240 tested, under 10 active;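 active = IC50 at or below 10 µM; inactive = IC50 above 10 µM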
Large screens that a line does not name were inactive (follow-up assays come after a bar, where shown). Only some compounds are listed: those with a hit (about 3.4% of all), similar ones and a draw of the others.

CN(Cc1ccccc1)C(=O)OCc1cn(Cc2ccc(F)c(F)c2)nn1	none
COc1ccc(C2O[C@@H](C)[C@@H]3C(=O)N4CCc5c([nH]c6ccccc56)[C@@H]4C[C@@H]3N2C)cc1 (some centres not stated)	none
O=C1N[C@@H](Cc2ccccc2)COC(=O)[C@H](Cc2ccc(F)cc2)CC/C=C/C[C@@H]1CC(=O)N(CCO)Cc1ccccc1	none
CSc1ccc(C=Nn2c(-c3cc(C)[nH]n3)n[nH]c2=S)cc1	none
CCOC(=O)[C@]12CCCC=C1N(Cc1ccc(OC)cc1)C(=O)[C@@H]2CC(=O)N1CCCC1	none
CCOC(=O)C1=C(c2ccccc2)NC(=S)NC1c1cc([N+](=O)[O-])ccc1OC (configuration not stated)	sPLA2-III inh 23, ADAM17 inh 9.2 | ADAM10 ctr inactive | ADAM17 confirm inactive | sPLA2 confirm inactive | 535nm interf inactive
O=[N+]([O-])c1ccc(NC2CCCC2)cc1	none
CC(C)(C)c1csc(NNC(=O)c2ccc(Br)cc2)n1	sPLA2-III inh 47, ADAM17 inh 8.7 | ADAM10 ctr inactive | ADAM17 confirm inactive | sPLA2 confirm 49 | 535nm interf inactive | BODIPY interf DR inactive
c1ccc(Cn2ccc3ccc(-c4ccc5ccn(Cc6cccc(Oc7ccccc7)c6)c5c4)cc32)cc1	none
Oc1c(C(Nc2ccccn2)c2cccnc2)cc(Cl)c2cccnc12 (configuration not stated)	sPLA2-III inh 22, ADAM17 inh 11 | ADAM10 ctr 26 | ADAM17 confirm 16 | sPLA2 confirm 22 | 535nm interf inactive
CCOCCCn1c(SC(C(=O)Nc2cc(C)ccc2C)c2ccccc2)nnc1-c1ccc(Cl)cc1 (configuration not stated)	sPLA2-III inh 20, ADAM17 inh 9.9 | ADAM10 ctr inactive | ADAM17 confirm inactive | sPLA2 confirm inactive | 535nm interf inactive
CCOC(=O)N1CCN(S(=O)(=O)c2ccc(C(=O)NNc3nc4c(C)cc(C)cc4s3)cc2)CC1	sPLA2-III inh 60, ADAM17 inh 9.7 | ADAM10 ctr 29 | ADAM17 confirm 23 | sPLA2 confirm 45 | 535nm interf inactive | BODIPY interf DR inactive
COc1cccc(C(Nc2ccccc2)c2ccc3ccc(C)nc3c2O)c1 (configuration not stated)	sPLA2-III inh 22, ADAM17 inh 17 | ADAM10 ctr inactive | ADAM17 confirm 15 | sPLA2 confirm inactive | 535nm interf 8.3
CC(C)N=c1scc(-c2cccs2)n1/N=C/c1ccc(O)c(O)c1O	sPLA2-III inh 38, ADAM17 inh 9.3 | ADAM10 ctr inactive | ADAM17 confirm 12 | sPLA2 confirm 54 | 535nm interf inactive | BODIPY interf DR inactive
